# Results as given in ChEMBL document CHEMBL3988442, “University of Dundee, Small-Polar-MMV Screening Library” (2021).
# “And” between values parts separate entries of the source, which are not always exact repeats. Equal values may be shown once. The campaign covered roughly 38,000 compounds. About 1,200 (3.2%) showed an effect of 50% or more. The median lay at about -58%. This excerpt belongs to a sample that is enriched for strong results.
# Tested on: Plasmodium falciparum
# Assay: Calibr Malaria Delayed Death Assay SOP
# Type: functional, organism-based
# Set-up: scale not given: in the data most compounds retested in dose-response had high values
# Details: concentration 4.99e-06 (unit not given; other assays of the set use mol/L)
Compound,Percent Effect [%],Percent Effect (4.99 µM)
Cc1cccc2c(CCNC(=O)NCCC[S+](C)[O-])c[nH]c12 (centres undefined),-83.64,–
O=C(Nc1cccnc1N1CCSCC1)c1ccc2c(c1)CCC2,-3.12,–
CC(c1cccnc1)N(C)S(C)(=O)=O (centres undefined),-49.62,–
COc1ccc(-c2ccc(C3CNCCO3)nc2)cc1.Cl (centres undefined),63.33,–
Cc1cc(C)nc(N2CCCC(c3nccn3CCCN(C)C)C2)c1 (centres undefined),50.47,–
Cc1nnc(C2CCN(C(=O)c3ccsc3)CC2)s1,-17.33,–
Cc1c(-c2ccccc2)nc2c(c(C)c(C)n2CCN(C)C)c1N,79.27,–
OCc1cn([C@@H]2c3ccccc3C3(CCNCC3)[C@H]2O)nn1,-123.5,–
Cc1cncc(C2CCCN(CC3CCC3)C2)n1 (centres undefined),-16.18,–
O=C(NCC1(O)CCC1)c1cccc(-n2cccn2)c1,-36.51,–
COCCN1CCN(CCCS(C)(=O)=O)CC1C (centres undefined),-45.99,–
COCCN(C)C(=O)NCCc1coc(-c2ccc(C)cc2)n1,-79.36,–
Cc1cc(N(Cc2ccccc2F)C2CC2)n2nc(C(F)(F)F)nc2n1,-0.7756,–
COc1cccc(CN2CCCCCC2c2cccs2)c1O (centres undefined),1.572,–
Cn1nnc(NCc2ccc(OCc3ccc(Cl)cc3)cc2)n1,-71.17,–
Cc1ccc(CCNC(=O)CC2COCCN2S(=O)(=O)N(C)C)o1 (centres undefined),-12.87,–
Cc1cccc(CN2C(=O)C[C@H]3[C@@H]2CCN3Cc2ccccn2)n1.O=C(O)C(F)(F)F.O=C(O)C(F)(F)F.O=C(O)C(F)(F)F,-25.52,–
Cc1cccc(CN2CC[C@@H]3O[C@@H](C(=O)N4CCN(C)CC4)C[C@@H]32)c1,7.549,–
Cc1nnc2n1CCN(CCCS(=O)(=O)c1ccccc1)C2,-71.81,–
COc1cc(Cl)ccc1C(=O)N1CCCC(c2cc(C)[nH]n2)C1 (centres undefined),-107.6,–
Cc1noc([C@@H]2CCO[C@@H]3CCN(Cc4nccs4)C[C@@H]32)n1,-49.2,–
CCn1nc(C)c(C(=O)N2C[C@@H](CN(C)C)[C@@H](CO)C2)c1C,–,-17.38% and -19.57%
CC(C)Nc1ncccc1C(=O)NCc1ncc[nH]1,-116.1,–
Cc1cccc(N2CCCC3(C2)CN(c2nncs2)CCO3)c1 (centres undefined),-92.55,–
Cc1ccsc1C(=O)N1CCC2(CC1)C(=O)N(C)CCN2CC1CC1.O=C(O)C(F)(F)F,-41.45,–
OC1COCCN(Cc2cc(-c3ccccc3OC(F)(F)F)no2)C1 (centres undefined),-13.03,–

Compound,Percent Effect [%],Percent Effect (4.99 µM)
CN(C)c1ccc(C(=O)N2CCN(Cc3cscn3)CC2)cc1F,-147.3,–
O=C(COCC1CCCO1)N(Cc1cccnc1)c1ccc(F)cc1 (centres undefined),-38.29,–
CN1CCn2c(-c3ccccc3)cnc2C12CCN(CC1CC1)CC2.O=C(O)C(F)(F)F.O=C(O)C(F)(F)F.O=C(O)C(F)(F)F,80.28,–
Cc1cc(Cl)ccc1C(=O)N1C[C@H](C2CC2)[C@@H](N)C1,60.81,–
O=C(c1ccoc1)N1CC[C@H]2C[C@@H](c3nnc(C4CC4)o3)O[C@@H]2C1,-57.61,–
NC1CCCCN(Cc2cc(C3CCCCC3)no2)C1 (centres undefined),62.41,–
CN(C)c1ccc(C(CNS(=O)(=O)c2cccs2)N2CCCC2)cc1 (centres undefined),52.34,–
COCC1CC2(CCN(C(=O)c3ccccc3C)CC2)CN1C(C)C.O=C(O)C(F)(F)F (centres undefined),-58.35,–
COC(=O)c1cccc(C(=O)NCc2ccc3c(c2)CCCN3C)c1,-12.04,–
COc1ccc(CNCC(C)Oc2ccccn2)cc1Cl.Cl (centres undefined),13.86,–
O=C(COc1coc(CN2CCCC2)cc1=O)Nc1ccc(Cl)c(Cl)c1,-65.99,–
N#Cc1c[nH]nc1NCc1ccc2c(c1)OCO2,-94.84,–
O=C(CCc1cscn1)N1CCCC(c2ccn[nH]2)C1 (centres undefined),-83.54,–
Cc1c(CN2CC[C@@H](N3CCC(O)CC3)[C@H](O)C2)[nH]c2ccc(Cl)cc12,53.46,–
CC(C)S(=O)(=O)CCN1CCc2c(ncn2C2CC2)C1,-95.89,–
Cc1nn(C)c(Cl)c1CN1CCN(c2nccs2)C(C)C1 (centres undefined),-15.39,–
COCCO[C@H]1CCN(Cc2cccnc2)[C@H]1Cc1cccnc1.O=C(O)C(F)(F)F.O=C(O)C(F)(F)F.O=C(O)C(F)(F)F,3.1,–
COCC1CCCN(C(=O)c2ccc(N(C)Cc3cnn(C)c3)nc2)C1 (centres undefined),-103.7,–
COc1ccc(C(C)=O)cc1CN1CCn2cccc2C1C (centres undefined),-51.16,–
O=C(C1CC1)N1CCC(c2nc(-c3ccccc3)n[nH]2)CC1,-99.03,–
C[C@@H]1CN(Cc2ccncc2)C[C@]1(C)O,-25.52,–
OC1(CN2CCCC2)CCCN(Cc2cnc(-c3ccccc3)nc2)C1 (centres undefined),13.01,–
CCOCCCNC(=O)Cc1cccc(F)c1,-98.72,–
Cc1ccc(S(=O)(=O)N2CCC(O)(CN(C)C)C2)cc1 (centres undefined),49.75,–
c1ccc2c(c1)CCN(c1nc(-c3ccncc3)nc3c1CCNC3)C2,59.82,–
Cc1nn(C)c(Oc2ccc(Cl)cc2)c1CN1CCC(CN)C1 (centres undefined),92.45,–

Compound,Percent Effect [%],Percent Effect (4.99 µM)
Cc1noc(C)c1CCC(=O)N1CCCCC1CNS(C)(=O)=O (centres undefined),-22.15,–
Cc1nn(CC(=O)N2CCN(Cc3cnn(C)c3C)CC2)cc1Cl,-81.13,–
CCC(=O)NC(c1cccnc1)c1cc(C)ccc1C (centres undefined),-105.8,–
Cc1cc(=O)n2nc(Oc3ccc(C#N)cc3Cl)sc2n1,19.91,–
Cc1cccc(CNC2CC3(CCN(CCO)CC3)c3ccccc32)n1.O=C(O)C(F)(F)F.O=C(O)C(F)(F)F (centres undefined),77.51,–
Fc1ccc(C2(CNC3=NCCN3)CCCC2)cc1.I,83.26,–
CCn1ccnc1CN(C)c1cc(C2CCCNC2)nc(C)n1 (centres undefined),-40.5,–
COc1ccc(-c2nc(CNC3CCc4nc(C)nn4C3)no2)cc1 (centres undefined),-54.43,–
Cc1nc[nH]c1CN1CCC(C2CCN(CCc3ccccc3)C2)CC1 (centres undefined),9.569,–
CCCNCc1cn(Cc2ccccc2)nc1-c1cccnc1.Cl,57.61,–
CN(C)CC1CSCCCN1S(=O)(=O)Cc1cccc(F)c1 (centres undefined),58.19,–
CCn1nccc1C(=O)NC(Cn1cccn1)C(C)(C)C (centres undefined),-34.87,–
O=C(NCCc1ccncc1)c1ccc(S(=O)(=O)NC2CCC2)cc1,-25,–
O=C(NCc1cccs1)[C@@H]1CC[C@@H]2[C@@H](CCN2C2CCOCC2)O1.O=C(O)C(F)(F)F,-51.06,–
COCC1(Nc2nc(C)nc3c2cnn3C)CCCC1,-148.5,–
CC(=O)Nc1cccc(CN2CCCC2C(=O)Nc2nccs2)c1 (centres undefined),-76.05,–
CC(O)(CNC(=O)c1cccnc1-n1cccn1)c1ccco1 (centres undefined),-10.35,–
CC(C)NC(=O)c1nn(C)c(NC(=O)Cc2ccccc2)c1F,-24.59,–
Cc1nonc1C1CCCN1Cc1ccc(C(=O)Nc2nccs2)cc1 (centres undefined),-15.94,–
c1coc(CN2CCc3ncnc(C4CCOC4)c3CC2)c1 (centres undefined),-48.34,–
Cc1ccc(CNC(CN2CCN(C)CC2)c2ccccc2)cc1C (centres undefined),-112.6,–
Cn1cc(CN2CCCC3(COCCN(c4cccnc4)C3)C2)cn1.O=C(O)C(F)(F)F.O=C(O)C(F)(F)F (centres undefined),-73.12,–
CC1CCN(C(=O)c2cnc3cc(C(=O)N(C)C)n(C)c3c2)CC1,-87.49,–
C=Cn1ncc(CN2C[C@@H]3C[C@@H](O)CN3C[C@H]2Cc2ccccc2)c1C,32.93,–
O=C(O)c1cc(-c2ccn(CC3CC3)n2)n2ccccc12,-79.58,–
O=C(O)C(F)(F)F.c1cncc(CN2C[C@H]3CCC[C@@H](CNc4cnccn4)[C@H]3C2)c1,-3.57,–

Compound,Percent Effect [%],Percent Effect (4.99 µM)
COc1ccc(CNCC2CN(C3CC3)CCO2)cc1F (centres undefined),-41.72,–
CC(C)(O)CCc1cccc(C(=O)NCc2cnn3cccnc23)c1,-126.6,–
CC(=O)Nc1nc(C(=O)NCc2ccc(OC(C)C)nc2)cs1,-75.22,–
CC1(C)CN(C(CNS(C)(=O)=O)c2ccc(Cl)cc2)CCO1 (centres undefined),-25.75,–
CN1CCCCc2c1nc1c(c2N)CCCC1,64.21,–
CCn1cc(CN2CCCC(c3[nH]ncc3-c3ccc(C)cc3)C2)cn1 (centres undefined),60.35,–
CN1CCN(C[C@H]2CC[C@@H](Cc3ccc(CN4CCCC4)cc3)O2)CC1,35.77,–
Fc1cccnc1N1CCC2(CNCCC2(F)F)C1 (centres undefined),45.04,–
CCOc1cccc(COC(=O)c2cc(C)on2)n1,-20.94,–
CCN1CCCC(C)(C(=O)NCc2nccn2Cc2ccccc2)C1 (centres undefined),29.31,–
COc1ccccc1N1CCN(C(=O)CCc2nncn2C)C(C)C1 (centres undefined),-70.09,–
Cc1nc(N(C)C)nc2c1COCC21CCN(C(=O)C2CC2)C1 (centres undefined),-124.4,–
CN(Cc1ccc(N2CCOCC2)cc1)Cc1noc(C(C)(C)C)n1,-81.05,–
CC1=N[C@@]2(CC[C@@H]3CN(Cc4ccccc4F)C[C@@H]32)C(=O)N1CC1CC1.O=C(O)C(F)(F)F,66.32,–
Cc1cc(CN2CCN(C(=O)C(C(C)C)n3cncn3)CC2)no1 (centres undefined),-20.49,–
O=C(O)C(F)(F)F.O=C(c1cccc(F)c1)N1CCC2(CC1)CN(c1ccccn1)CCO2,-103.6,–
CCC(NC(=O)CNC(=O)OC)c1cc(F)ccc1F (centres undefined),-47.96,–
COc1ccc(Nc2c[nH]c(=O)[nH]c2=O)cc1,-70.96,–
Cc1cc(CN(C)CC2CCCN(CCc3ccc(Cl)cc3)C2)[nH]n1 (centres undefined),-73.95,–
Clc1ccccc1C1(c2ccnc(C3CC3)n2)CCNCC1,72.39,–
CC(C1CCN(Cc2ccc(N(C)C)nc2)CC1)N1CCOCC1 (centres undefined),-9.646,–
Cc1cccn2cc(CNCc3cccc4c3OCCCO4)nc12,52.57,–
COc1cccc(CN2CCCC(Nc3cccc(F)c3)C2)c1O (centres undefined),66.55,–
O=C1c2cnc(N3CCCCC3)nc2CN1c1ccc2c(c1)OCO2,-196,–
COCCN1CCC(CNC(=O)c2cc(Cl)c[nH]2)CC1,-1.799,–
Oc1cccc(-c2cc(C3CCN(Cc4cncnc4)C3)ccn2)c1 (centres undefined),-16.47,–
